Results reported in PubChem BioAssay (EPA / NIEHS).
Values joined by “and” are separate entries in the source; they are usually repeats but may differ in a detail not shown here. Identical values can stand only once. Results filed as inconclusive are left out. Active and inactive are the calls of the source. Rule for the calls: active = hit-call score of the fitted dose curve at least 0.9, where 1 is the maximum; inconclusive = response in the unintended direction; inactive = score below 0.9.

Key:
[1] = TOX21_p53_BLA_p2_viability: Viability Assessment in the Tox21 HCT-116 p53 Agonism Beta-lactamase Assay, Phase 2 (AID 2283591);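 note: compound exposure lasted 16 h at 37 °C; actives lower the ATP signal meaning cytotoxicity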
Procedure, shortened: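 HCT116 p53-bla cells, 4000/well, dosed after 5 h plating (217-fold dilution of DMSO stocks) and incubated 16 h at 37C. Viability taken as cellular ATP by CellTiter-Glo luminescence after 30 min RT; signal loss marks cytotoxicity.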

[2] = target: Cellular tumor antigen p53 (Homo sapiens) (UniProt P04637); assay: TOX21_p53_BLA_p2_ratio: Tox21 HCT-116 p53 Agonism Beta-lactamase Assay, Ratio, Phase 2 (AID 2283592)
Procedure, shortened: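 HCT116 p53-bla; 4000 cells/well; 5 h pre-incubation; cpd in DMSO, 217-fold dilution; 16 h 37C/5% CO2; CCF4-AM 2 h RT; Ex 405, Em 460/530 ratio; DMSO = baseline; positive fitting direction.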

[3] = TOX21_p53_BLA_p3_viability: Viability Assessment in the Tox21 HCT-116 p53 Agonism Beta-lactamase Assay, Phase 3 (AID 2283593);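 note: cells exposed to compound for 16 h before reading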
Procedure, shortened: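 HCT116 cells, 4000/well, dosed 5 h after plating by pin transfer (217-fold dilution from DMSO stock) and incubated 16 h at 37C, 5% CO2. Viability read as ATP luminescence with CellTiter-Glo after 30 min at room temperature.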

[4] = target: Cellular tumor antigen p53 (Homo sapiens) (UniProt P04637); assay: TOX21_p53_BLA_p3_ratio: Tox21 HCT-116 p53 Agonism Beta-lactamase Assay, Ratio, Phase 3 (AID 2283596)
Procedure, shortened: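 HCT116 p53-bla cells (4000/well) given compound in DMSO (217-fold dilution) after 5 h, incubated 16 h at 37C. CCF4-AM substrate 2 h at room temperature; 460/530 nm emission ratio, gain fitted against DMSO.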

[5] = TOX21_p53_BLA_p4_viability: Viability Assessment in the Tox21 HCT-116 p53 Agonism Beta-lactamase Assay, Phase 4 (AID 2283597);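 note: hits lower the luminescence signal meaning cytotoxicity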
Procedure, shortened: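 Cells plated, 5 h pre-incubation; DMSO compounds pinned (217-fold dilution); 16 h, 37C/5% CO2; CCF4-AM 2 h RT; CellTiter-Glo 30 min RT; luminescence read.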

[6] = target: Cellular tumor antigen p53 (Homo sapiens) (UniProt P04637); assay: TOX21_p53_BLA_p5_ratio: Tox21 HCT-116 p53 Agonism Beta-lactamase Assay, Ratio, Phase 5 (AID 2283599)
Procedure, shortened: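 HCT-116 p53-bla cells (4000/well) plated 5 h, dosed with compound (217-fold DMSO dilution) for 16 h at 37 C; CCF4-AM substrate 2 h at room temperature. Activity is the 460/530 nm emission ratio (405 nm excitation), fitted in gain-of-signal direction versus DMSO.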

[7] = TOX21_p53_BLA_p5_viability: Viability Assessment in the Tox21 HCT-116 p53 Agonism Beta-lactamase Assay, Phase 5 (AID 2283600)
Procedure, shortened: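 4000 cells/well; 5 h pre-incubation; DMSO compounds pin-transferred, 217-fold dilution; 16 h, 37C/5% CO2; CCF4-AM 2 h RT; CellTiter-Glo 30 min RT; luminescence.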

[8] = target: Cellular tumor antigen p53 (Homo sapiens) (UniProt P04637); assay: TOX21_p53_BLA_p4_ratio: Tox21 HCT-116 p53 Agonism Beta-lactamase Assay, Ratio, Phase 4 (AID 2283601)
Procedure, shortened: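 HCT-116 p53 beta-lactamase reporter cells (4000/well) preincubated 5 h, then compound (217-fold dilution of DMSO stock) for 16 h at 37C. CCF4-AM substrate added 2 h at room temperature; 460/530 nm emission ratio fitted upward versus DMSO.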

Measured: AC50

Sequence of Cellular tumor antigen p53 (Homo sapiens) (P04637 whole entry, looked up): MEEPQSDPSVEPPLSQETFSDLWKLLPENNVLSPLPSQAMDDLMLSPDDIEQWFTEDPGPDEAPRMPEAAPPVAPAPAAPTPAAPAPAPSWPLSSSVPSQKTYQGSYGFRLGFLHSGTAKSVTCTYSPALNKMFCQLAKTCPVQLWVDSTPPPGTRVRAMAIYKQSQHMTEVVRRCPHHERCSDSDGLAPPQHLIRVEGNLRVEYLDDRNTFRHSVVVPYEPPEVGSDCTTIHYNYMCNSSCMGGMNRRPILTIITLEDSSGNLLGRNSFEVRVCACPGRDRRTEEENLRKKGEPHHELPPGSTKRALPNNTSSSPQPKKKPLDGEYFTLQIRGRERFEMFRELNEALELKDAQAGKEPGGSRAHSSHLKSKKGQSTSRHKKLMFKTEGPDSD

O=C(O)C[C@H](NC(=O)OCc1ccccc1)C(=O)O
inactive: all assays above

O=S(=O)(O)Oc1ccc(C(c2ccc(OS(=O)(=O)O)cc2)c2ccccn2)cc1
inactive: all assays above

CC(C)COC(=O)COc1cc(Cl)c(Cl)cc1Cl
inactive: all assays above

O=S(c1cc(Cl)cc(Cl)c1O)c1cc(Cl)cc(Cl)c1O
active: [2] 16.2 µM | [4] 6.85 µM | [8] 15.1 µM
inactive: all other assays above

CCCCCCCC/C=C\CCCCCCCCOCCO
active: [1] 72.5 µM | [2] 96.6 µM | [3] 29.2 µM | [4] 80.3 µM | [5] 72.6 µM | [6] 56.2 µM | [7] 21.1 µM | [8] 105 µM

CCN(CC)CCCN(c1ccccc1)C1Cc2ccccc2C1
active: [1] 9.12 µM | [2] 23.3 µM | [3] 26.6 µM | [4] 36.3 µM | [5] 2.11 µM | [6] 36.7 µM | [7] 30.6 µM | [8] 23 µM

NC(N)=NCC1COc2ccccc2O1 (centres undefined)
inactive: all assays above

COc1cc(C(=O)NS(=O)(=O)c2ccccc2C)ccc1Cc1cn(C)c2ccc(NC(=O)OC3CCCC3)cc12
active: [1] 14.2 µM | [2] 7.01 µM | [3] 7.45 µM | [4] 8.2 µM | [5] 8.18 µM | [6] 12.9 µM | [7] 10.1 µM | [8] 9.98 µM

C=CCN1C(=O)C(CC(C)C)NC1=S (centres undefined)
inactive: all assays above

Nc1c(N=Nc2ccc(-c3ccc(N=Nc4cc(S(=O)(=O)O)c5ccccc5c4N)cc3)cc2)cc(S(=O)(=O)O)c2ccccc12
inactive: all assays above

NC1(c2ccc(-c3nc4ccn5c(=O)[nH]nc5c4cc3-c3ccccc3)cc2)CCC1
active: [5] 8.62 µM
inactive: all other assays above

Nc1c2c(nc3c1CCC3)CCCC2
inactive: all assays above

Nc1nc(F)nc2c1ncn2[C@@H]1O[C@H](CO)[C@@H](O)[C@@H]1O
active: [2] 21.1 µM and 20 µM | [4] 13.2 µM and 20.6 µM | [6] 22.5 µM and 25.2 µM | [8] 22.5 µM and 24 µM
inactive: [1] | [3] | [5] | [7]

O=C(O)COC(=O)Cc1ccccc1Nc1c(Cl)cccc1Cl
inactive: all assays above

c1ccc2c(CC3=NCCN3)cccc2c1
inactive: all assays above

C[C@@H]1CN(CCCn2c3ccccc3c3ccccc32)C[C@H](C)N1
active: [5] 28.9 µM
inactive: all other assays above

CC(C)(C)C(=O)C(Oc1ccc(Cl)cc1)n1ccnc1 (centres undefined)
inactive: all assays above

Cc1ccc(S(=O)(=O)NC(=O)NN2CC3CCCC3C2)cc1 (centres undefined)
inactive: all assays above

CN1[C@@H]2CC[C@H]1CC(OC(=O)C(O)c1ccccc1)C2 (some centres undefined)
inactive: all assays above

O[C@@H](CNC[C@H](O)[C@H]1CCc2cc(F)ccc2O1)[C@@H]1CCc2cc(F)ccc2O1
active: [1] 34.9 µM | [5] 33.5 µM | [6] 37.1 µM | [7] 43.1 µM | [8] 43.4 µM
inactive: [2] | [3] | [4]

CC1(C)S[C@@H]2[C@H](NC(=O)C(C(=O)O)c3ccccc3)C(=O)N2[C@H]1C(=O)O (some centres undefined)
inactive: all assays above

O=C(CC(=O)C(F)(F)F)c1ccccc1
active: [3] 76.4 µM
inactive: all other assays above

COc1ccccc1/C=C/C=O
inactive: all assays above

c1cc(OCC2CO2)cc(OCC2CO2)c1 (centres undefined)
active: [2] 14.3 µM | [3] 70.3 µM | [4] 20.4 µM | [6] 14.3 µM | [8] 63.2 µM
inactive: [1] | [5] | [7]

CC[C@H]1CN2CCc3cc(OC)c(OC)cc3[C@@H]2C[C@@H]1C[C@H]1NCCc2cc(OC)c(OC)cc21
inactive: all assays above

C[n+]1cc2c3c(ccc2c2ccc4cc5c(cc4c21)OCO5)OCO3
active: [1] 4.28 µM | [2] 4.96 µM | [3] 2.31 µM | [4] 2.32 µM | [5] 3.64 µM | [6] 5.66 µM | [7] 5.48 µM | [8] 9.14 µM

C=CC(OCC)OCC
inactive: all assays above

CCCCCCCCOc1ccccc1C(=O)Nc1ccc(C(=O)OCC[N+](C)(CC)CC)cc1
active: [1] 28.9 µM | [3] 30.5 µM | [5] 19 µM | [7] 32.8 µM
inactive: all other assays above

CCOc1ccc([N+](=O)[O-])cc1
inactive: [1] | [2]
active: [3] 70.9 µM | [4] 80.9 µM | [5] 46.7 µM | [6] 84.9 µM | [7] 61.1 µM | [8] 81.5 µM

NCCOCCN
inactive: all assays above

CCOc1cc([N+](=O)[O-])c(OCC)cc1N1CCOCC1
inactive: all assays above

CO[C@H]1C[C@H](O[C@H]2[C@H](C)O[C@@H](O[C@@H]3/C(C)=C/C[C@@H]4C[C@@H](C[C@]5(C=C[C@H](C)[C@@H](C6CCCCC6)O5)O4)OC(=O)[C@@H]4C=C(C)[C@@H](O)[C@H]5OC/C(=C\C=C\[C@@H]3C)[C@]54O)C[C@@H]2OC)O[C@@H](C)[C@@H]1O
active: [1] 5.93 µM | [3] 9.45 µM | [4] 15.8 µM | [5] 5.07 µM | [6] 7.81 µM | [7] 6.84 µM
inactive: [2] | [8]

CC(C)[C@@H]1CC[C@@H](C)C[C@H]1OC(=O)c1ccccc1O
active: [3] 37.3 µM
inactive: all other assays above

CCO[Si](CCCCl)(OCC)OCC
active: [2] 87.7 µM | [4] 86.2 µM
inactive: all other assays above

Cc1ncc(C[n+]2csc(CCOP(=O)(O)O)c2C)c(N)n1
inactive: all assays above

OC1(c2ccc(Cl)c(C(F)(F)F)c2)CCN(CCCC(c2ccc(F)cc2)c2ccc(F)cc2)CC1
active: [1] 12.8 µM | [2] 19.6 µM | [3] 30.7 µM | [4] 40.1 µM | [5] 20 µM | [6] 43.2 µM | [7] 37.6 µM | [8] 34.1 µM

C=CC[C@@H]1/C=C(\C)C[C@H](C)C[C@H](OC)[C@H]2O[C@@](O)(C(=O)C(=O)N3CCCC[C@H]3C(=O)O[C@H](/C(C)=C/[C@@H]3CC[C@@H](O)[C@H](OC)C3)[C@H](C)[C@@H](O)CC1=O)[C@H](C)C[C@@H]2OC
active: [1] 36.5 µM | [5] 35.9 µM | [6] 36.8 µM | [7] 40.5 µM
inactive: all other assays above

CC(C)C[C@H](NC(=O)CNC(=O)[C@H](Cc1ccc(O)cc1)NC(=O)[C@H](CO)NC(=O)[C@H](Cc1c[nH]c2ccccc12)NC(=O)[C@H](Cc1cnc[nH]1)NC(=O)[C@@H]1CCC(=O)N1)C(=O)N[C@@H](CCCN=C(N)N)C(=O)N1CCC[C@H]1C(=O)NCC(N)=O (stereo in doubt)
inactive: all assays above
